Measurements as given in PubChem BioAssay AID741 (SRMLSC, 2007).
Records with an inconclusive call do not appear. Calls of active or inactive are those of the source. No stated cut-off is given here; in the data, active means toxicity enhancement factor above about 0.054; inconclusive means between about 0.00067 and that limit; inactive means weaker than that.

Assay: MRP-overexpressing cell chemosensitization – dose response (AID 741)
Conditions: MRP-overexpressing cells, viability with/without cytotoxic drug; slope difference: measured here: slope difference tox minus reversal, stronger effect = higher value; toxicity enhancement factor: stronger effect = higher value; viability: measured here: viability series, compound alone, at 10 µM, stronger effect = lower value

SMILES | slope difference | toxicity enhancement factor | viability
CCOC(=O)c1c(C)[nH]c(N=Nc2ccc(C)cc2)c1C | -0.597 | -0.006 (inactive) | 98.7%
Cc1ccc(-n2ncc3c(N4CCN(c5ccccc5)CC4)ncnc32)c(C)c1 | -1.27 | -0.037 (inactive) | 27.4%
CCCNS(=O)(=O)c1ccc(NC(=O)c2ccccn2)cc1 | -0.0969 | -0.001 (inactive) | 99.5%
c1ccc(-c2nc(N3CCOCC3)c3ccccc3n2)nc1 | -2.79 | -0.0278 (inactive) | 87%
CN1C(C(=O)Nc2ccccn2)=C(O)c2sccc2S1(=O)=O | -0.669 | -0.0064 (inactive) | 103%
CCOC(=O)c1sc(NC(=O)CSc2nnc(-c3ccco3)n2CC)c(C(=O)OCC)c1C | 3.89 | 0.364 (active) | 54.8%
Cc1cccc(Cn2c(NCC(C)O)nc3c2c(=O)n(C)c(=O)n3C)c1 (stereo unspecified) | -0.509 | -0.0055 (inactive) | 93.7%
Cc1ccc(/C=N/Nc2nc(Cl)c(Cl)cc2Cl)s1 | -0.0549 | -0.0006 (inactive) | 99.8%
c1ccc(N2CCN(c3ccccc3)C2c2ccncc2)cc1 | 3.19 | 0.0739 (active) | 82.9%
CC(=O)Oc1cccc2c1C(=O)c1c(OC(C)=O)cc(C(=O)O)cc1C2=O | -1.12 | -0.0114 (inactive) | 89.5%
COc1ccc2cc(C(c3nnnn3C(C)(C)C)N3CCc4ccccc4C3)c(=O)[nH]c2c1 (stereo unspecified) | -0.322 | -0.0045 (inactive) | 76.3%
COc1ccc(C(=O)Nc2nc3ccccc3[nH]2)cc1OC | -0.0153 | -0.0002 (inactive) | 87.3%
